From PubChem BioAssay
FEN1 inhibitor: human FEN1 inhibition | P39748 | Recombinant FEN1 flap cleavage, fluorescence, 15 min | Potency, µM (titrated, usually from 114 µM), most hits filed as inhibitors | 0.35% of 390,000 active; further: nearly all actives have a fitted effect of over 65% in size
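Compounds are tested as a concentration series against 10 nM FEN1; after a 15 min room-temperature preincubation, 50 nM substrate starts cleavage, with plate reads at 0 and 15 min. Normalized responses are fitted by a Hill equation.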
PI5P4K alpha inh: blocks human PI5P4K alpha kinase activity. 1.2% of 330,000 active. PI5P4Kalpha enzyme, ADP-Glo luminescence, 60 min; hits give low values. max response, %; active means max response of -50% or lower; inconclusive means between -30% and -50%; inactive means -30% or higher; further: value at the top dose of about 77 µM
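qHTS, 1536-well: enzyme/substrate mix, compound by pin tool, 5 microM ATP final; RT 60 min; ADP-Glo reagents 1 (45 min) then 2 (30 min); luminescence.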
PLK1 PBD block: blocks phosphopeptide binding to human PLK1 polo-box domain. P53350. Plk1 PBD binding of FITC phosphopeptide, fluorescence polarization. Potency, µM, usual class: inhibitors. 2.8% of 360,000 active. AID 720504; further: series mostly up to about 57 µM; nearly all actives have a fitted effect of over 65% in size
VDR inh: vitamin D3 receptor (human) inhibition | 0.93% of 400,000 active | Potency, µM, usual class: inhibitors | P11473 | VDR-SRC2-3 peptide fluorescence polarization, 2 h
Target sequence (P11473 whole entry, looked up): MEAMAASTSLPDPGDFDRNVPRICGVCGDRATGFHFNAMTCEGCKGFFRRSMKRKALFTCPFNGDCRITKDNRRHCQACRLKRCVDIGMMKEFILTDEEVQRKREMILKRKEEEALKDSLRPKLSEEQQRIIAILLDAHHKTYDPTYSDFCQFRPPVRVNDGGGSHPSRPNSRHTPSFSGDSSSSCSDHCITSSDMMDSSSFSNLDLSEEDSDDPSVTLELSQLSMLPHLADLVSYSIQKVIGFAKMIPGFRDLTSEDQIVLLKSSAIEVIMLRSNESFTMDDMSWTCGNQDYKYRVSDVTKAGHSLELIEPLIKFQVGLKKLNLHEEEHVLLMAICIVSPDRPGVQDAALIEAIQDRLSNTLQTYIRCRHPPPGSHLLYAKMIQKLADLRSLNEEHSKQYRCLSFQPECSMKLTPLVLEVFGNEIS
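FP read-out; VDR + SRC2-3 coactivator peptide; 23 nl compound by pintool; 2 h RT incubation; reagents held at 4 deg C, protected from light.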
WRN helicase inh: blocks human WRN helicase. Q14191. WRN helicase unwinding, fluorescent forked duplex, kinetic. Potency, µM (top dose mostly 114 µM), actives largely listed as inhibitors. 0.46% of 360,000 active; further: nearly all actives have a fitted effect of over 55% in size
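Kinetic fluorescence helicase assay: unwinding of a quenched forked DNA duplex (100 nM final) with 2 mM ATP final raises red fluorescence (525/598 nm). Compounds sat 15 min at room temperature with 20 nM WRN beforehand.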
TCR activator: activators of T cell receptors. primary human leukocytes, anti-CD3, IL-2 HTRF, 48 h. Potency, µM (top dose mostly 9.22 µM), actives largely listed as activators. 330,000 tested, under 10 active. AID 504894
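Primary human leukocytes incubated 48 hr with anti-CD3 beads plus compound, without co-stimulation. Secreted IL-2 measured by HTRF (europium cryptate/d2 anti-IL-2 pair, 320 nm excitation, 665 nm emission).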
Hits are given with their value; - = inactive; ? = inconclusive; . = not tested or not shown; ! = not active in a repeat; [ ] = dose if it differs, or a comment. Only some compounds are listed: those with a hit (about 3.7% of all), similar ones and a draw of the others. Unless noted, the call rests on the fitted dose curve; in most records, active means well fitted curve in the direction sought with a large enough effect; inconclusive means small, poorly fitted or top-dose-only effect, or another doubt; inactive means no such curve, though single readings can be large; an effect the other way counts as inactive or inconclusive.

SMILES | FEN1 inhibitor | PI5P4K alpha inh | PLK1 PBD block | VDR inh | WRN helicase inh | TCR activator
O=C1c2ccccc2-c2onc3ccc(NCc4ccco4)c1c23 | 8.9µM | - | 3.4µM | ? | ? | -
Clc1cc(Cl)c(OCC#CI)cc1Cl | . | . | . | 2.82µM | . | .
COc1ccc(C(=O)[C@]2(C)C=C(c3ccc(OC)cc3)[C@H](C)C2)cc1 | . | . | . | - | . | .
Cc1c(C(=O)N(Cc2ccc(Cl)cc2)CC2CCCO2)oc2ccc(F)cc12 (configuration not stated) | - | . | . | - | . | .
N#CC1=C(N)SC(N)=C(C#N)C1c1ccnc2ccccc12 | - | -74 | ? | - | ? | -
Cc1ccc2c(C)cc(=S)[nH]c2c1 | - | - | ? | - | - | -
Cn1c(SCC(=O)c2ccccc2)nnc1-c1cccc(N)c1 | - | - | 24µM | - | - | -
CC1Cc2cc(S(=O)(=O)CCC(=O)Nc3ccc(OC(F)(F)F)cc3)ccc2N1C(=O)C1CC1 (configuration not stated) | - | . | . | - | . | .
CN1CCN(C(=O)c2ccccc2NC(=O)c2ccccc2Br)CC1 | - | - | - | - | - | -
COc1ccc(/C=C2/SC(=S)N(NS(=O)(=O)c3ccc(C)cc3)C2=O)cc1 | ? | ? | 24µM | - | -[11.6 µM] | -
Clc1ccc(OCCn2cnc3ccccc32)cc1 | - | ? | 3µM | - | - | -
COC(=O)NNC(=O)C12CC3CC(CC(C3)C1)C2 | - | - | - | - | - | -
O=C1OC(c2ccccc2)=NC12CC2c1ccc(Cl)cc1 (configuration not stated) | - | - | 1.9µM | 25µM | - | -
Cc1cccc(Nc2nnc(-c3ccc(C)c(S(=O)(=O)N4CCN(C)CC4)c3)c3ccccc23)c1 | - | . | . | - | . | .
Cc1ccccc1Cn1c(=O)n(CC2CCC(C(=O)N3CCC(C)CC3)CC2)c(=O)c2sccc21 (configuration not stated) | - | . | . | - | . | .
CCOC(=O)C1CCN(C(=S)Nc2ccc(C)cc2)CC1 | - | - | - | - | - | -
O=C(O)CN1C(=O)/C(=C\c2cccc(OCc3ccc(Cl)cc3Cl)c2)SC1=S | ? | - | 21.2µM | ? | -[11.6 µM] | -
COc1ccc(-c2[nH]c(-c3ccccc3)nc2SCC(=O)Nc2ccc3c(c2)OCO3)cc1 | - | . | . | - | . | .
O=C(CSc1nc2nccnc2c(=O)n1CCc1c[nH]c2ccccc12)Nc1ccc(F)cc1 | - | . | . | - | . | .
Cc1ccccc1NC(=O)c1nc(S(=O)(=O)Cc2ccccc2F)ncc1Cl | - | . | . | . | . | .
Cc1nn(C(=O)c2cccc(F)c2)c(C)c1S(=O)(=O)N1CCOCC1 | - | . | . | - | . | .
CC1(C)CC(=O)c2cnc(N)nc2C1 | - | - | 27µM | ? | - | .
O=C(O)CCCC(=O)Nc1ccc(OCc2nc3ccccc3s2)cc1 | - | - | 4.23µM | ? | - | -
CCc1c(C)sc(NC(=O)C2CCCO2)c1C#N (configuration not stated) | - | - | 24µM | ? | - | -
CCNC(=S)Nc1ccc2c(c1)c(=O)n(C)n2CC=C(C)C | . | - | 21.2µM | . | - | .
SMILES | FEN1 inhibitor | PI5P4K alpha inh | PLK1 PBD block | VDR inh | WRN helicase inh | TCR activator
CC1CCN(C(=O)C(C)NCc2ccc(F)cc2)CC1 (configuration not stated) | - | - | 17µM | ? | - | -
CN(Cc1ccco1)c1ncnc2ccc(-c3ccoc3)cc12 | - | . | . | 50µM! | . | -
C=CCOC(=O)NC(CC(=Nc1ccc(OC)cc1)C(=O)OC)c1ccccc1 (configuration not stated) | . | . | . | - | . | .
COc1ccc(CCCC(=O)Nc2ccc(F)cc2)cc1 | - | - | 21µM | - | - | -
CN(Cc1ccco1)c1ncnc2ccc(-c3ccccc3Cl)cc12 | - | . | . | 50µM! | . | -
Cn1c(CN2CCCC2)nc2cc(NC(=O)COc3ccc(Cl)cc3)ccc21 | - | . | - | - | - | -
CNc1nc(Cl)nc2c1ncn2CC(COC(=O)C(C)(C)C)COC(=O)C(C)(C)C | . | . | . | - | . | .
CCN(CC)CCNC(=O)c1ccc2nc(CCc3ccccc3)oc2c1 | - | . | . | - | . | .
COc1ccc(C(C)(C)C)cc1NC(=S)NCCN1CCOCC1 | - | - | 24µM | - | - | -
COc1cc(-c2cc3n(C)c(C)c(CCC(=O)NCc4ccccc4)c(=O)n3n2)cc(OC)c1OC | - | . | . | - | . | .
CCOc1ccc(N(C(C)C(=O)N2CCCC2)S(C)(=O)=O)cc1 (configuration not stated) | - | - | 18.9µM | ? | - | .
COC(=O)Cn1c(=O)cnc2ccccc21 | - | . | - | - | - | .
CC(=O)ON(C(C)=O)c1ccc(/C=C2/C=Cc3ccccc32)cc1 | - | . | . | . | . | .
O=C1c2cccc3cc([N+](=O)[O-])cc(c23)C(=O)N1CC1CCCO1 (configuration not stated) | ? | - | - | - | - | -
CC(OC(=O)c1cc(O)c2ccccc2c1O)C(=O)Nc1ccc(C(N)=O)cc1 (configuration not stated) | ? | - | 6.7µM | ? | ? | -
CC(NS(=O)(=O)c1ccccc1)C(=O)Nc1nccs1 (configuration not stated) | - | - | 21µM | - | - | .
CC(C)(C)c1cc(-c2csc(Nc3ccccc3)[n+]2Cc2ccc(C(=O)O)cc2)cc(C(C)(C)C)c1O | ? | - | 21µM | 79µM | ? | -
COCCCNC(=O)CCc1c(C)nc2cc(-c3ccc(Cl)cc3)nn2c1C | - | . | . | - | . | .
O=C(C1CC1)N(Cc1nc2ccccc2c(=O)[nH]1)Cc1cccs1 | - | ? | 15µM | ? | - | -
N=C1/C(=C\c2ccc(-c3cccc(Cl)c3)o2)C(=O)N=C2SC=C(c3ccccc3)N12 | - | -55 | - | ? | ? | -
COc1ccc(C(=O)NCCC(=O)N2CCC3(CC2)NCCc2[nH]cnc23)cc1 | - | - | 27µM | ? | - | -
C=CCn1c(C)csc1=Nc1ccccc1C | - | - | 30µM | - | - | -
